Laboratory results reported in the supplement of paper PMC10933113.
Counter-ions that a name gives are not always drawn. ± gives the uncertainty stated by the source.

Test system: THP-1
Assay: CD86 surface expression induction over DMSO control (% over DMSO); higher = stronger dendritic cell activation
Details: exposure time: 24 h
Method: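 hCLAT-like CD54 and CD86 surface expression on THP1 cells after 24 h exposure at a single concentration (highest non-cytotoxic concentration, or 100-200 µM if not cytotoxic). Flow cytometry (iQue) was run on 5,000 live cells.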

Q: With `CCOP(=S)(OCC)SC(CCl)N1C(=O)c2ccccc2C1=O` (stereo not given) [Dialifor] (100 µM) as the molecule, how does the “CD86 surface expression induction” value read?
A: 0.69 ± 0.85

Q: Which “CD86 surface expression induction” value does the source give for `O=C1OC(CCN2CCCCC2)OC1(c1ccccc1)c1ccccc1` (stereo not given) [Pipoxolan hydrochloride] (100 µM) here?
A: 98.2 ± 160

Q: For `CC(C)CC(C)Nc1ccc(Nc2ccccc2)cc1` (stereo not given) [N-(1,3-Dimethylbutyl)-N'-phenyl-p-phenylenediamine] (10 µM), which “CD86 surface expression induction” value is on record?
A: 59.8 ± 11

Q: With `[Cl][Cd][Cl]` [Cadmium II chloride] (200 µM) as the molecule, how does the “CD86 surface expression induction” value read?
A: 51.1 ± 5.8

Q: `CN(C)S(=O)(=O)N(SC(F)(Cl)Cl)c1ccccc1` [Dichlofluanid] (10 µM) was tested. Which “CD86 surface expression induction” value did it give?
A: 88.09 ± 0.57

Q: For `[OH-].c1cc[c]([Sn+]([c]2ccccc2)[c]2ccccc2)cc1` [Triphenyltin hydroxide] (10 µM), which “CD86 surface expression induction” value is on record?
A: 77.3 ± 9.9

Q: How did the “CD86 surface expression induction” value turn out when `Cc1ccc2c(c1N)C(=O)c1ccccc1C2=O` [1-Amino-2-methylanthraquinone] (100 µM) was run?
A: 102 ± 24

Q: Which “CD86 surface expression induction” value does the source give for `O=[N+]([O-])c1c(Cl)c(Cl)c(Cl)c(Cl)c1Cl` [Pentachloronitrobenzene] (100 µM) here?
A: 55.3 ± 53

Q: `Nc1ccc(Cl)cc1Cl` [2,4-Dichloroaniline] (200 µM) was tested. Which “CD86 surface expression induction” value did it give?
A: -3.25 ± 7.7

Q: Which “CD86 surface expression induction” value does the source give for `O=[N+]([O-])c1ccc(Oc2ccc(C(F)(F)F)cc2[N+](=O)[O-])cc1` [Fluorodifen] (10 µM) here?
A: -11.9 ± 9.2

Q: For `N#CCC#N` [Propanedinitrile] (199 µM), which “CD86 surface expression induction” value is on record?
A: -2.3 ± 0.49

Q: For `O=C1C=CC(=O)c2ccccc21` (10 µM), which “CD86 surface expression induction” value is on record?
A: 366 ± 22

Q: For `ClC1=C(Cl)C2(Cl)C3C(Cl)C(Cl)CC3C1(Cl)C2(Cl)Cl` (stereo not given) [Chlordane] (200 µM), which “CD86 surface expression induction” value is on record?
A: 33.3 ± 45

Q: How did the “CD86 surface expression induction” value turn out when `C[C@@H]1O[C@@H](O[C@H]2C[C@@H](O)[C@]3(CO)[C@H]4[C@H](O)C[C@]5(C)[C@@H](C6=CC(=O)OC6)CC[C@]5(O)[C@@H]4CC[C@]3(O)C2)[C@H](O)[C@H](O)[C@H]1O` [Ouabain] (10 µM) was run?
A: 51.7 ± 16

Q: For `C=C1C[C@@H]2[C@H](CC[C@]3(C)C(=O)CC[C@@H]23)[C@@]2(C)C=CC(=O)C=C12` [Exemestane] (100 µM), which “CD86 surface expression induction” value is on record?
A: 12.3 ± 25

Q: With `CCCCOCN(C(=O)CCl)c1c(CC)cccc1CC` [Butachlor] (10 µM) as the molecule, how does the “CD86 surface expression induction” value read?
A: -11.7 ± 10

Q: How did the “CD86 surface expression induction” value turn out when `OCc1ccco1` [Furfuryl alcohol] (201 µM) was run?
A: 5.82 ± 11

Q: Which “CD86 surface expression induction” value does the source give for `ClC1=C(Cl)C(Cl)(Cl)C(Cl)=C1Cl` [Hexachlorocyclopentadiene] (200 µM) here?
A: 99.2 ± 97

Q: Which “CD86 surface expression induction” value does the source give for `CS/C(C)=N\OC(=O)N(C)SN(C)C(=O)O/N=C(\C)SC` [Thiodicarb] (10 µM) here?
A: -14.6 ± 7.8

Q: Which “CD86 surface expression induction” value does the source give for `Cc1ccc(N=C=O)cc1N=C=O` [Toluene-2,4-diisocyanate] (100 µM) here?
A: 3.76 ± 8.7

Q: For `COc1ccc2[nH]cc(CCN(C(C)C)C(C)C)c2c1` [5-Methoxy-N,N-diisopropyltryptamine hydrochloride] (224.7 µM), which “CD86 surface expression induction” value is on record?
A: -4.94 ± 3.2

Q: How did the “CD86 surface expression induction” value turn out when `O=[N+]([O-])c1cc(C(F)(F)F)c(Cl)c([N+](=O)[O-])c1Cl` [2,4-Dichloro-1,3-dinitro-5-(trifluoromethyl)benzene] (10 µM) was run?
A: 34.2 ± 15

Q: Which “CD86 surface expression induction” value does the source give for `NNC(N)=S` [Thiosemicarbazide] (10 µM) here?
A: -15.6 ± 6.4

Q: `S=C=NCc1ccccc1` (10 µM) was tested. Which “CD86 surface expression induction” value did it give?
A: 64.3 ± 6.8

Q: Which “CD86 surface expression induction” value does the source give for `C[C@]12CC[C@H](O)C[C@H]1CC[C@@H]1[C@@H]2C[C@@H](O)[C@]2(C)[C@@H](C3=CC(=O)OC3)CC[C@]12O` [Digoxigenin] (10 µM) here?
A: 46.8 ± 22

Q: How did the “CD86 surface expression induction” value turn out when `O=C(O)c1ccccc1C(=O)Nc1cccc2ccccc12` [Naptalam*] (200 µM) was run?
A: 78.5 ± 110

Q: `Cl/C=C\C[N+]12CN3CN(CN(C3)C1)C2` [Chloroallyl methenamine chloride] (10 µM) was tested. Which “CD86 surface expression induction” value did it give?
A: -4.14 ± 1.1

Q: With `Cc1cc(C2CC2)nc(Nc2ccccc2)n1` [Cyprodinil] (200 µM) as the molecule, how does the “CD86 surface expression induction” value read?
A: 44.9 ± 64

Q: `Nc1ccc([N+](=O)[O-])cc1N` [4-Nitro-1,2-phenylenediamine] (100 µM) was tested. Which “CD86 surface expression induction” value did it give?
A: -1.29 ± 1.9

Q: With `CC(C)Nc1ccc(Nc2ccccc2)cc1` [N-Isopropyl-N'-phenyl-p-phenylenediamine] (10 µM) as the molecule, how does the “CD86 surface expression induction” value read?
A: 91.4 ± 6.8

Q: For `c1ccc(-c2cccc(-c3ccccc3)c2)cc1` [1,1':3',1''-Terphenyl] (200 µM), which “CD86 surface expression induction” value is on record?
A: 17.1 ± 26

Q: Which “CD86 surface expression induction” value does the source give for `NCCc1ccc(O)cc1` [Tyramine] (100 µM) here?
A: -4.16 ± 4.5

Q: `NNCc1ccccc1` (100 µM) was tested. Which “CD86 surface expression induction” value did it give?
A: 2.81 ± 0.59

Q: With `COc1ccc(C(c2ccc(OC)cc2)C(Cl)(Cl)Cl)cc1` [Methoxychlor] (200 µM) as the molecule, how does the “CD86 surface expression induction” value read?
A: 70.8 ± 55

Q: For `CC(C)=CC1C(C(=O)OCc2coc(Cc3ccccc3)c2)C1(C)C` (stereo not given) [Resmethrin] (200 µM), which “CD86 surface expression induction” value is on record?
A: 16.4 ± 4.8

Q: How did the “CD86 surface expression induction” value turn out when `c1ccc2c(c1)OCC(C1=NCCN1)O2` (stereo not given) [Idazoxan] (10 µM) was run?
A: -10.6 ± 13

Q: With `N#C/C=C/C#N` [Fumaronitrile] (10 µM) as the molecule, how does the “CD86 surface expression induction” value read?
A: -2.66 ± 6.7

Q: With `CCOC(=O)NC(=S)Nc1ccccc1NC(=S)NC(=O)OCC` [Thiophanate] (100 µM) as the molecule, how does the “CD86 surface expression induction” value read?
A: 10.2 ± 18

Q: For `CCc1cccc(CC)c1N(COC)C(=O)CCl` [Alachlor] (100 µM), which “CD86 surface expression induction” value is on record?
A: 22.3 ± 7.5

Q: `[CH3][Hg][Cl]` [Methyl mercuric (II) chloride] (10 µM) was tested. Which “CD86 surface expression induction” value did it give?
A: 86 ± 7.1
